Assay results taken from PubChem BioAssay (EPA / NIEHS).
Results filed as inconclusive are left out. Calls of active or inactive are those of the source. Rule for the calls: active = hit-call score of the fitted dose curve at least 0.9, where 1 is the maximum; inconclusive = response in the unintended direction; inactive = score below 0.9.

Experiments:
[1] = ACEA_AR_agonist_AUC_viability: ACEA Biosciences xCELLigence Real-Time Cell Analysis on Androgen Receptor Agonism for Viability (AID 2283775);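 for AC50: viability read 80 hours after compound addition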
Outline: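 Read-out is area under the impedance curve at 80 h post-dose in 22Rv1 cells, with DMSO as baseline and signal loss taken as reduced viability. Compounds ran in duplicate from 100 uM final.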

[2] = test system: frog Estrogen Receptor (ESR2), gene 100174814; assay: ATG_frER2_XSP1: Attagene TRANS-FACTORIAL Multi-Species (XSP1) HepG2 Assay for frog Estrogen Receptor (ESR2) (AID 2283774)
Outline: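 Transactivation of an exogenous receptor-Gal4 fusion is tracked in transfected HepG2 cells via induced reporter transcript levels. After 24 h treatment, RT-PCR with capillary electrophoresis quantifies signal gain over DMSO.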

[3] = ACEA_AR_antagonist_AUC_viability: ACEA Biosciences xCELLigence Real-Time Cell Analysis on Androgen Receptor Antagonism for Viability (AID 2283776);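 note: 22Rv1 human prostate cancer cells growing on impedance electrode plates; area under impedance growth curve at 80 h after dosing as viability; hits lower the growth signal relative to DMSO meaning cytotoxicity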
Outline: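 Viability endpoint from label-free cell-index monitoring: 22Rv1 cultures treated with an eight-point 1:4 dilution series starting at 100 uM final, AUC at 80 h fitted against DMSO.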

[4] = target: chicken Estrogen Receptor (ESR1), ESR1 (gene 396099) (UniProt P06212); assay: ATG_chERa_XSP1: Attagene TRANS-FACTORIAL Multi-Species (XSP1) HepG2 Assay for chicken Estrogen Receptor (ESR1) (AID 2283779)
Outline: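 Human liver HepG2, transient MRTU transfection (NR-Gal4 chimeras, GAL4-UAS reporters); 24 h compound exposure; 3 nM 6-alpha-fluorotestosterone in medium. Total RNA → RT-PCR → 6-FAM primer extension → HpaI → CE. Positive direction vs DMSO baseline.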

[5] = target: AR (gene 367) (UniProt P10275); assay: ACEA_AR_agonist_80hr: ACEA Biosciences xCELLigence Real-Time Cell Analysis on Androgen Receptor Agonism for Proliferation (AID 2283783);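 note: hits increase impedance growth signal above DMSO baseline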
Outline: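 Androgen-driven proliferation in 22Rv1 cells is tracked as electrical impedance, taken 80 h after continuous exposure to compound (eight concentrations, 1:4 steps, maximum 100 uM final). Activity is fitted in the positive direction with DMSO as baseline.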

[6] = target: human Androgen Receptor (AR), AR (gene 367) (UniProt P10275); assay: ATG_hAR_XSP1: Attagene TRANS-FACTORIAL Multi-Species (XSP1) HepG2 Assay for human Androgen Receptor (AR) (AID 2283785)
Procedure: ATG_XSP1_multi-species_TRANS is a cell-based, multiplexed assay created by modifying the existing Attagene TRANS-FACTORIAL system to include a panel of nuclear receptors from some or all the following species: human (Homo sapiens), mouse (Mus musculus), frog (Xenopus laevis), zebrafish (Danio rerio), chicken (Gallus gallus), and turtle (Chrysemys picta). The ECOTOX-FACTORIAL format uses HepG2, a human liver cell line, with measurements taken at 24 hours after chemical dosing in a 24-well plate. Xsp1 included 3 nM 6-alpha-fluorotestosterone to partially stimulate the androgen receptor.ATG_hAR_XSP1 is one of 29 assay components measured or calculated from the ATG_XSP1_multi-species_TRANS assay. It is designed to make measurements of mRNA induction, a form of inducible reporter, as detected with fluorescence intensity signals by Reverse transcription polymerase chain reaction (RT-PCR) and Capillary electrophoresis technology.The assay endpoint ATG_hAR_XSP1 was analyzed in the positive analysis fitting direction relative to DMSO as the negative control and baseline of activity. […] Furthermore, this assay endpoint can be referred to as a primary readout, because this assay has produced multiple assay endpoints where this one serves a reporter gene function. […]

[7] = target: AR (gene 367) (UniProt P10275); assay: ACEA_AR_antagonist_80hr: ACEA Biosciences xCELLigence Real-Time Cell Analysis on Androgen Receptor Antagonism for Proliferation (AID 2283787);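 note: 22Rv1 human prostate cancer cells with growth followed by electrical impedance; hits lower the impedance growth signal relative to DMSO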
Outline: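 Growth-kinetic antagonist readout in 22Rv1 cells, taken 80 h after continuous compound exposure. Activity fitted as signal loss relative to DMSO negative control.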

[8] = target: Estrogen receptor beta (Homo sapiens) (UniProt Q92731); assay: ATG_hERb_XSP1: Attagene TRANS-FACTORIAL Multi-Species (XSP1) HepG2 Assay for human Estrogen Receptor (ESR2) (AID 2283788)
Outline: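 Measured endpoint is transcriptional gain of signal from a GAL4-UAS reporter controlled by chimeric ERβ in HepG2 liver cells. Exposure lasts 24 h alongside 3 nM 6-alpha-fluorotestosterone, with DMSO as negative control.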

[9] = target: GAL4 Transcription Factor (Internal Marker), GAL4 (gene 855828) (UniProt P04386); assay: ATG_GAL4_XSP1: Attagene TRANS-FACTORIAL Multi-Species (XSP1) HepG2 Assay for GAL4 Transcription Factor (Internal Marker) (AID 2283789)
Outline: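 HepG2 cells transiently transfected with multiplexed GAL4-UAS reporter units were exposed for 24 h with 3 nM 6-alpha-fluorotestosterone present. Reporter mRNA was quantified by RT-PCR, FAM labelling, HpaI digestion and capillary electrophoresis; background-control readout, gain-of-signal versus DMSO.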

[10] = ATG_M_06_XSP1: Attagene TRANS-FACTORIAL Multi-Species (XSP1) HepG2 Assay for M06 Transcription Factor (Internal Marker) (AID 2283790)
Outline: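 Transfected HepG2 multi-reporter system treated 24 h in the presence of 3 nM 6-alpha-fluorotestosterone. The M06 internal marker transcript was quantified by RT-PCR with capillary electrophoresis as a background control, and gain of signal was scored versus DMSO.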

[11] = ATG_M_61_XSP1: Attagene TRANS-FACTORIAL Multi-Species (XSP1) HepG2 Assay for M61 Transcription Factor (Internal Marker) (AID 2283797)
Outline: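 HepG2 cells transiently transfected with multiplexed GAL4-driven reporter units, dosed 24 h with 3 nM 6-alpha-fluorotestosterone present. Reporter mRNA quantified by RT-PCR, 6-FAM labelling, HpaI digestion and capillary electrophoresis; internal-marker background control, gain of signal versus DMSO.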

[12] = test system: zebrafish Peroxisome Proliferator-activated Receptor gamma (PPARg), gene 557037; assay: ATG_zfPPARg_XSP1: Attagene TRANS-FACTORIAL Multi-Species (XSP1) HepG2 Assay for zebrafish Peroxisome Proliferator-activated Receptor gamma (PPARg) (AID 2283801)
Outline: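 HepG2 cells transiently transfected with GAL4-UAS reporter units including a zebrafish PPARg–GAL4 chimera, dosed 24 h with 3 nM 6-alpha-fluorotestosterone present. Reporter mRNA quantified by RT-PCR, FAM labelling, HpaI digestion and capillary electrophoresis; induction versus DMSO.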

[13] = test system: zebrafish Estrogen Receptor (ESR2B), gene 317733; assay: ATG_zfER2b_XSP1: Attagene TRANS-FACTORIAL Multi-Species (XSP1) HepG2 Assay for zebrafish Estrogen Receptor (ESR2B) (AID 2283773)
Outline: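 Gain-of-signal endpoint relative to DMSO: reporter transcript levels quantified by RT-PCR and capillary electrophoresis after 24 h compound exposure of HepG2 cells expressing a zebrafish ER2b-Gal4 chimera.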

[14] = ATG_M_19_XSP1: Attagene TRANS-FACTORIAL Multi-Species (XSP1) HepG2 Assay for M19 Transcription Factor (Internal Marker) (AID 2283798)
Outline: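 HepG2 cells transiently transfected with multiplexed GAL4-UAS reporter units, dosed 24 h with 3 nM 6-alpha-fluorotestosterone present for partial AR stimulation. Reporter mRNA measured by RT-PCR with capillary electrophoresis; gain-of-signal fitted relative to DMSO.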

[15] = target: Peroxisome proliferator-activated receptor gamma (Homo sapiens) (UniProt P37231); assay: ATG_hPPARg_XSP1: Attagene TRANS-FACTORIAL Multi-Species (XSP1) HepG2 Assay for human Peroxisome Proliferator-activated Receptor gamma (PPARg) (AID 2283800)
Outline: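 HepG2 cells transiently transfected with GAL4-UAS reporter units carrying chimeric NR-Gal4 proteins; 3 nM 6-alpha-fluorotestosterone present. After 24 h dosing, reporter mRNA quantified by RT-PCR and capillary electrophoresis; gain of signal relative to DMSO.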

[16] = target: zebrafish Estrogen Receptor (ESR1), esr1 (gene 259252) (UniProt P57717); assay: ATG_zfER1_XSP1: Attagene TRANS-FACTORIAL Multi-Species (XSP1) HepG2 Assay for zebrafish Estrogen Receptor (ESR1) (AID 2283772)
Outline: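 Transfect HepG2 with GAL4-UAS multi-reporter constructs; treat 24 h (medium carries 3 nM 6-alpha-fluorotestosterone); extract RNA, reverse-transcribe, PCR-amplify, FAM-label, digest with HpaI; resolve by capillary electrophoresis and compare against DMSO baseline.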

[17] = test system: frog Estrogen Receptor (ESR1), gene 398734; assay: ATG_frER1_XSP1: Attagene TRANS-FACTORIAL Multi-Species (XSP1) HepG2 Assay for frog Estrogen Receptor (ESR1) (AID 2283777)
Outline: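 Human hepatoma HepG2 cells carried transiently transfected multiplexed Gal4-driven reporters and were exposed to test chemicals for 24 hours. Transcripts were quantified by fluorescent RT-PCR with capillary electrophoresis, referenced to DMSO.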

[18] = test system: zebrafish Estrogen Receptor (ESR2A), gene 317734; assay: ATG_zfER2a_XSP1: Attagene TRANS-FACTORIAL Multi-Species (XSP1) HepG2 Assay for zebrafish Estrogen Receptor (ESR2A) (AID 2283778)
Outline: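 Cells were transfected, dosed for 24 h, then total RNA was isolated. After oligo(dT) reverse transcription, reporter sequences were amplified, FAM-labelled by primer extension, digested with HpaI and sized by capillary electrophoresis; DMSO served as baseline.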

[19] = test system: turtle Androgen Receptor (AR), gene 101947425; assay: ATG_trAR_XSP1: Attagene TRANS-FACTORIAL Multi-Species (XSP1) HepG2 Assay for turtle Androgen Receptor (AR) (AID 2283786)
Outline: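 HepG2 cells transiently transfected with a turtle AR–GAL4 chimera and GAL4-UAS reporter, co-treated with 3 nM 6-alpha-fluorotestosterone for partial stimulation. Reporter mRNA is quantified at 24 h by RT-PCR and capillary electrophoresis, gain-of-signal versus DMSO.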

[20] = ATG_M_32_XSP1: Attagene TRANS-FACTORIAL Multi-Species (XSP1) HepG2 Assay for M32 Transcription Factor (Internal Marker) (AID 2283799)
Outline: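 HepG2 cells transiently transfected with multi-species TRANS reporter units, dosed 24 h with 3 nM 6-alpha-fluorotestosterone present. Internal-marker reporter mRNA quantified by RT-PCR and capillary electrophoresis; positive-direction fit versus DMSO.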

Measured: AC50

Sequence of GAL4 Transcription Factor (Internal Marker), GAL4 (gene 855828) (P04386 whole entry, looked up, the tested form may be a part): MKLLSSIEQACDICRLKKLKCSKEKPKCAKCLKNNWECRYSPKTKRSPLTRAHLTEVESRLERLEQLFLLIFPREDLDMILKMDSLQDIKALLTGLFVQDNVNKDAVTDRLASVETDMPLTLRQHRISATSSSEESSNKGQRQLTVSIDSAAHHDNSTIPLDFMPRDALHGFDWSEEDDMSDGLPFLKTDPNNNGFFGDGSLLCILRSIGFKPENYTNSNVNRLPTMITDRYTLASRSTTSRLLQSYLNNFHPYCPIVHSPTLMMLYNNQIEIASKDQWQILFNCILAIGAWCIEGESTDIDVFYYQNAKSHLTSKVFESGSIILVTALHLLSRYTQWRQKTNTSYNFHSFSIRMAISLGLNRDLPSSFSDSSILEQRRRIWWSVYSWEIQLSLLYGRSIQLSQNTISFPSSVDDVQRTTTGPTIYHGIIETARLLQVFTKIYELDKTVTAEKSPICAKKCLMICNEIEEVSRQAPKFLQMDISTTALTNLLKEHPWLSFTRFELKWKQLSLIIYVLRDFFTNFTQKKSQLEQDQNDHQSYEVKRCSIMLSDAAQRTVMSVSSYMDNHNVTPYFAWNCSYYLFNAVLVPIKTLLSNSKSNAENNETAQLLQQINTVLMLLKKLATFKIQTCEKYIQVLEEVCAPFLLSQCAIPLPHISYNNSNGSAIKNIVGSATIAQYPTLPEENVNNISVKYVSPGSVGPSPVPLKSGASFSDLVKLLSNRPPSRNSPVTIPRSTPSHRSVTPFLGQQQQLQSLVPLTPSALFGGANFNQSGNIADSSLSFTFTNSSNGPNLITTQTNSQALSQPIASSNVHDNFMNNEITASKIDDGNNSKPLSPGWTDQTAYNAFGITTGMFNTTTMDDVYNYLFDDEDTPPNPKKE
Sequence of AR (gene 367) (P10275 whole entry, looked up): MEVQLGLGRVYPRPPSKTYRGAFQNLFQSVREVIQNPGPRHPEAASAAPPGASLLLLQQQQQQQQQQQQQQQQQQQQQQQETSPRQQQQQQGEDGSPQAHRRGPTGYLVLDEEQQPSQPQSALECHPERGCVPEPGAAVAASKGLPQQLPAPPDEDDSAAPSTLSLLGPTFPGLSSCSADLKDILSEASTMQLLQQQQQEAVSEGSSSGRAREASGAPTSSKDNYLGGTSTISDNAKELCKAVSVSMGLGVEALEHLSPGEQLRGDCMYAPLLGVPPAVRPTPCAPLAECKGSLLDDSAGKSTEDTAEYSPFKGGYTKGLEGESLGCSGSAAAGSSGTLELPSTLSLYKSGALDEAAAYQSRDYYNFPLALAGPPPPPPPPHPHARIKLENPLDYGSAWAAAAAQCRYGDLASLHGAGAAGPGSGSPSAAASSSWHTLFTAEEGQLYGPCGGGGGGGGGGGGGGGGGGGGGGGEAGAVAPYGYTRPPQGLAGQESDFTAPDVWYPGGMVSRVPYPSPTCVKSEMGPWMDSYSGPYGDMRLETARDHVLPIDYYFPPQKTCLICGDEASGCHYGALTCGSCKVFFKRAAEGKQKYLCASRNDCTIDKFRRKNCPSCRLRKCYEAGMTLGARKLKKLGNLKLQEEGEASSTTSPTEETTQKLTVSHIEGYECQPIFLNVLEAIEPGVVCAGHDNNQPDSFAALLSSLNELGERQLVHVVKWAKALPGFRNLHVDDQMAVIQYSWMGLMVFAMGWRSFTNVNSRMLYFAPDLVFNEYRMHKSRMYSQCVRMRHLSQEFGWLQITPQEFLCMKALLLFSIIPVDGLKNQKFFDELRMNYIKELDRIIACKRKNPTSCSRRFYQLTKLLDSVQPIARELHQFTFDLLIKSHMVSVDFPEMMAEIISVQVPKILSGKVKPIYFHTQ
Sequence of chicken Estrogen Receptor (ESR1), ESR1 (gene 396099) (P06212 whole entry, looked up, the tested form may be a part): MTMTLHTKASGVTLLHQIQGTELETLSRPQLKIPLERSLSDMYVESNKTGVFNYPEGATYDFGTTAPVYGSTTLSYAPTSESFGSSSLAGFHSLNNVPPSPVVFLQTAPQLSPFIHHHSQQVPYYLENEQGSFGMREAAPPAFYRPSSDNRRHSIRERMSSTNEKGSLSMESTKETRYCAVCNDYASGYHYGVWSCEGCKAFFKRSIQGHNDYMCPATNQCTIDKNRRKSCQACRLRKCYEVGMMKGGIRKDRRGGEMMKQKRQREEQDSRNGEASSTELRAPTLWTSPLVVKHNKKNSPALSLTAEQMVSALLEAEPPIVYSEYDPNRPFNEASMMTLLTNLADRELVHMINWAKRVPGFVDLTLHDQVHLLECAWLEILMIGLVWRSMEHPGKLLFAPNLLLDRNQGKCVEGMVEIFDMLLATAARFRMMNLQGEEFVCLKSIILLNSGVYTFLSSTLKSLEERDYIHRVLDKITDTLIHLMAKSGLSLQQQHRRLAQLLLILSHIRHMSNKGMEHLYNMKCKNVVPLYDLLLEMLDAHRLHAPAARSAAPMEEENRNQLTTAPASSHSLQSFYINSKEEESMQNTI
Sequence of Estrogen receptor beta (Homo sapiens) (Q92731 whole entry, looked up, the tested form may be a part): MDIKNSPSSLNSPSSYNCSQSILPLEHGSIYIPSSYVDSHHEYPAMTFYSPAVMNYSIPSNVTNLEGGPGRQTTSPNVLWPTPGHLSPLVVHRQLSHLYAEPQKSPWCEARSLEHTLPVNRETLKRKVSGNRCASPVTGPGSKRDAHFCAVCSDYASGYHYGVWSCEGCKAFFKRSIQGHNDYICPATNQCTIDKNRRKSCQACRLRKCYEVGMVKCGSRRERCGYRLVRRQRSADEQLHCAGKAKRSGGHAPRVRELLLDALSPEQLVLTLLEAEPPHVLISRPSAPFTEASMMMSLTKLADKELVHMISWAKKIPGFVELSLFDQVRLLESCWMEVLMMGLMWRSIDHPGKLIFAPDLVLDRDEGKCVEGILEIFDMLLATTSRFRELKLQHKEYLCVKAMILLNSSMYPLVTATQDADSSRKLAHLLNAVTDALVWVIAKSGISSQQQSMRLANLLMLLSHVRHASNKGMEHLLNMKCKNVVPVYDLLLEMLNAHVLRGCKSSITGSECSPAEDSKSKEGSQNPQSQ
Sequence of zebrafish Estrogen Receptor (ESR1), esr1 (gene 259252) (P57717 whole entry, looked up, the tested form may be a part): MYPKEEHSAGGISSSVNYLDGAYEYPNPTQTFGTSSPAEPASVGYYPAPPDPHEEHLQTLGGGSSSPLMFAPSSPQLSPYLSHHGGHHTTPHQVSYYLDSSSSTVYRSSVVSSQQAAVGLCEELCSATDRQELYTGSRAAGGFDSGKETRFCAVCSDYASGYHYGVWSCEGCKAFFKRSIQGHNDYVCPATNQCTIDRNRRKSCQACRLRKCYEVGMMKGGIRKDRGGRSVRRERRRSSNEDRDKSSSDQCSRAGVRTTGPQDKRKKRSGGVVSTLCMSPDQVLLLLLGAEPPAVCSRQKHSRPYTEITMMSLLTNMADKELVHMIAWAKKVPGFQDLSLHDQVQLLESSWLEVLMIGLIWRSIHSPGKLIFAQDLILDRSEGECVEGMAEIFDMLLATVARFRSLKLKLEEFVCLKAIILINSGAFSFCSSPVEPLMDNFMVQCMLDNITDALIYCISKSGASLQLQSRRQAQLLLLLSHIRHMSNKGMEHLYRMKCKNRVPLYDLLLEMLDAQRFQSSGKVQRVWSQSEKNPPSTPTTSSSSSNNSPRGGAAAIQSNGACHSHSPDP
Sequence of Peroxisome proliferator-activated receptor gamma (Homo sapiens) (P37231 whole entry, looked up, the tested form may be a part): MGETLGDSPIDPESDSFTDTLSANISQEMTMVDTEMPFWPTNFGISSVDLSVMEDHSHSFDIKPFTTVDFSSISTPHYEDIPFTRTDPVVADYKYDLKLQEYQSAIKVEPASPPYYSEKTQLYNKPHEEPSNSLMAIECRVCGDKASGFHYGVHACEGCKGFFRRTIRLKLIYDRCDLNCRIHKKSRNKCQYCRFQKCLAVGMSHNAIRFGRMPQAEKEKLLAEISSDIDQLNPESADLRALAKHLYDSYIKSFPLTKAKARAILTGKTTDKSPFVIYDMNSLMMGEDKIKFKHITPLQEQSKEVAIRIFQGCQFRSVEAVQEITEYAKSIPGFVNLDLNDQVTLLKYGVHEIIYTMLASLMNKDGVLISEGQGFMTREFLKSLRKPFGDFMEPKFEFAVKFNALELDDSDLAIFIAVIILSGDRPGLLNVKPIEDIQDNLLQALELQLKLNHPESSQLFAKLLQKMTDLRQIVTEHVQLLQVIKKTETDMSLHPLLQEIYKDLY
Sequence of human Androgen Receptor (AR), AR (gene 367) (P10275 whole entry, looked up): as the sequence (P10275 whole entry, looked up) above

Fc1ccc(Oc2ccnc3cc(Cl)cc(Cl)c23)cc1
active: [1] 76.3 µM

CO/C=C(/C(=O)OC)c1ccccc1Oc1cc(Oc2ccccc2C#N)ncn1
inactive: [2] | [4] | [5] | [6] | [8] | [9] | [10] | [11] | [12]
active: [1] 46.7 µM | [3] 45.3 µM | [7] 61.2 µM

CCOP(=S)(OCC)SCn1c(=O)oc2cc(Cl)ccc21
inactive: [10] | [11] | [14] | [15] | [12]
active: [13] 24.5 µM | [1] 91.5 µM

O=C(O)c1nc(Cl)ccc1Cl
inactive: [1]

COC(=O)C(C)Oc1ccc(Oc2ccc(Cl)cc2Cl)cc1 (configuration not stated)
active: [1] 50 µM

COc1ccc(C(c2ccc(OC)cc2)C(Cl)(Cl)Cl)cc1
inactive: [16] | [18] | [8] | [9] | [10] | [11] | [14] | [15]
active: [13] 1.08 µM | [2] 1.09 µM | [1] 80.8 µM | [17] 0.368 µM | [4] 1.97 µM

CCCCNC(=O)OCC#CI
inactive: [16] | [13] | [18] | [10] | [11]
active: [1] 11.6 µM | [15] 11.1 µM

COP(N)(=O)SC (configuration not stated)
inactive: [1]

COP(=S)(OC)Oc1nc(Cl)c(Cl)cc1Cl
active: [13] 46.6 µM | [2] 61.6 µM | [17] 31 µM | [4] 27.8 µM | [19] 25.3 µM | [8] 27.1 µM | [15] 2.29 µM
inactive: [16] | [1] | [10] | [11] | [14]

CCCC1COC(Cn2cncn2)(c2ccc(Cl)cc2Cl)O1 (configuration not stated)
active: [13] 27.6 µM | [2] 27 µM | [7] 76.1 µM | [15] 11.8 µM
inactive: [16] | [1] | [17] | [18] | [4] | [5] | [14] | [20] | [12]

CCCCC(CC)COC(=O)c1ccccc1C(=O)OCC(CC)CCCC (configuration not stated)
inactive: [2] | [17] | [4] | [10] | [11] | [14] | [20] | [12]
active: [13] 16.1 µM | [1] 50 µM | [15] 8.96 µM

CC(C)Oc1cc(-n2nc(C(C)(C)C)oc2=O)c(Cl)cc1Cl
active: [13] 29.6 µM | [2] 33.5 µM | [1] 50 µM | [17] 7.92 µM | [4] 27.2 µM | [8] 100 µM | [15] 12.7 µM
inactive: [16] | [18] | [19] | [9] | [10] | [11] | [12]

CCc1nn(C)c(C(=O)NCc2ccc(C(C)(C)C)cc2)c1Cl
active: [1] 25.3 µM

CON(C)C(=O)Nc1ccc(Cl)c(Cl)c1
active: [13] 35.9 µM | [2] 29.1 µM | [17] 10.4 µM | [4] 27.3 µM | [15] 100 µM
inactive: [16] | [1] | [18] | [10] | [11]

C#CCOS(=O)OC1CCCCC1Oc1ccc(C(C)(C)C)cc1 (configuration not stated)
inactive: [17] | [10] | [11]
active: [16] 166 µM | [13] 80.1 µM | [2] 25.8 µM | [1] 44.7 µM | [4] 26.8 µM | [19] 1.6 µM | [8] 24.2 µM | [15] 26.1 µM | [12] 129 µM

C=CCC1=C(C)[C@@H](OC(=O)[C@@H]2[C@@H](C=C(C)C)C2(C)C)CC1=O
active: [1] 66.9 µM
